SMILES strings stand for the structures. Active and inactive are the calls of the source.

In assay [1] the test system is PRMT1 (protein arginine N-methyltransferase 1). Put plainly: small molecules binding arginine methyltransferase PRMT1 – biochemical, small-molecule microarray, 635 nm fluorescence, primary screen (AID 1088).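 Further: binding of Prmt1 protein to compounds spotted on small-molecule microarray slides.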 The following applies: higher = more signal.
The nature of assay [2]: growth effects on S. cerevisiae YJM789 – YJM789 clinical isolate, OD600, 24 h, basal, primary screen (AID 1089).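 Further: growth of clinical yeast isolate S. cerevisiae YJM 789 seeded 1000 cells per well; test concentration not given here.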 The following applies: higher = more signal, called active from +8 up or from −8 down.
A short description of assay [3]: S. pombe growth modifiers, basal conditions – strain 972, OD600, 24 h, no modulator, primary screen (AID 1090).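 Further: basal condition with compound alone and no growth modifier present; test concentration not given here.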 The following applies: S. pombe 972 growth, higher = more signal, called active from +8 up or from −8 down.
A short description of assay [4]: budding yeast growth modifiers under rapamycin – strain BY4716, OD600, 96 h, primary screen (AID 1091). Further: test concentration not given here. The following applies: S. cerevisiae BY4716 + rapamycin, higher = more signal, called active from +8 up or from −8 down.
The target in assay [5] is Torsin-1A-interacting protein 2 (Homo sapiens) (UniProt Q8NFQ8). In words: small molecules binding lysate-expressed LULL1 – cell lysate, human LULL1 lysate, 635/667 nm fluorescence, primary screen (AID 1092).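 Further: probe is lysate of COS7 cells overexpressing human LULL1; score merges per-feature 667 nm fluorescence with signal-to-noise.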 The following applies: small-molecule microarray, hLULL1 lysate binding, 635 nm fluorescence; higher = more signal.
The nature of assay [6]: optical density change of DRC41 E. coli – strain DRC41, OD650, 24 h, E. coli filamentation project, primary screen (AID 1093).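 Further: MC1000 strain lacking acrAB efflux and sulA so SOS filamentation is blocked; test concentration not given here.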 The following applies: E. coli DRC41 growth, higher = more signal, called active from +8 up or from −8 down.
Assay [7] can be described thus: probe aLefty2 binding to arrayed compounds – biochemical, biotinylated probe, 635/667 nm fluorescence, primary screen (AID 1094).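 Further: score merges spot fluorescence near 667 nm with spot signal-to-noise ratio.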 The following applies: small-molecule microarray, higher = more signal.
Assay [8] relates to Noggin (protein binding on small-molecule microarray). Put plainly: small molecules binding Noggin protein – biochemical, 635/667 nm fluorescence, primary screen (AID 1095).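 Further: score merges 667 nm feature fluorescence with signal to noise over triplicate slides.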 The following applies: 635 nm fluorescence, higher = more signal.
Assay [9] concerns the target Neurogenic locus notch homolog protein 3 (Homo sapiens) (UniProt Q9UM47). Put plainly: small molecules binding NOTCH3 protein – biochemical, 635/667 nm fluorescence, primary screen (AID 1096). The following applies: small-molecule microarray, 635 nm fluorescence, higher = more signal.
Assay [10] can be described thus: probe aEGFR binding to arrayed compounds – biochemical, biotinylated probe, 635/667 nm fluorescence, primary screen (AID 1097).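 Further: probe is a biotinylated anti-EGFR antibody binding compounds printed on slides; score combines fluorescence near 667 nm and signal to noise of each spot.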 The following applies: small-molecule microarray, higher = more signal.

Torsin-1A-interacting protein 2 (Homo sapiens), sequence (Q8NFQ8 whole entry, looked up): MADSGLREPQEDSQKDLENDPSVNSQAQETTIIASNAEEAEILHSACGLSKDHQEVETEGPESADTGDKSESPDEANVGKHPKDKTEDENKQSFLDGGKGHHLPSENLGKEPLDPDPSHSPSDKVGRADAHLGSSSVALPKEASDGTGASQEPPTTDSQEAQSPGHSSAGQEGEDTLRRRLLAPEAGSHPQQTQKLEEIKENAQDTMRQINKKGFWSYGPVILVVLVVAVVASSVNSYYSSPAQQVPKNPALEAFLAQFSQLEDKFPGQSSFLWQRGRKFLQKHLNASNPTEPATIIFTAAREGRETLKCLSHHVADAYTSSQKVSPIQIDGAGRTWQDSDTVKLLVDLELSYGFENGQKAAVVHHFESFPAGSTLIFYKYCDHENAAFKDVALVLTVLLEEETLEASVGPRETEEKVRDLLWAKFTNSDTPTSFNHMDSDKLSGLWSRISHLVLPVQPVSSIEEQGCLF
Neurogenic locus notch homolog protein 3 (Homo sapiens), sequence (Q9UM47 whole entry, looked up): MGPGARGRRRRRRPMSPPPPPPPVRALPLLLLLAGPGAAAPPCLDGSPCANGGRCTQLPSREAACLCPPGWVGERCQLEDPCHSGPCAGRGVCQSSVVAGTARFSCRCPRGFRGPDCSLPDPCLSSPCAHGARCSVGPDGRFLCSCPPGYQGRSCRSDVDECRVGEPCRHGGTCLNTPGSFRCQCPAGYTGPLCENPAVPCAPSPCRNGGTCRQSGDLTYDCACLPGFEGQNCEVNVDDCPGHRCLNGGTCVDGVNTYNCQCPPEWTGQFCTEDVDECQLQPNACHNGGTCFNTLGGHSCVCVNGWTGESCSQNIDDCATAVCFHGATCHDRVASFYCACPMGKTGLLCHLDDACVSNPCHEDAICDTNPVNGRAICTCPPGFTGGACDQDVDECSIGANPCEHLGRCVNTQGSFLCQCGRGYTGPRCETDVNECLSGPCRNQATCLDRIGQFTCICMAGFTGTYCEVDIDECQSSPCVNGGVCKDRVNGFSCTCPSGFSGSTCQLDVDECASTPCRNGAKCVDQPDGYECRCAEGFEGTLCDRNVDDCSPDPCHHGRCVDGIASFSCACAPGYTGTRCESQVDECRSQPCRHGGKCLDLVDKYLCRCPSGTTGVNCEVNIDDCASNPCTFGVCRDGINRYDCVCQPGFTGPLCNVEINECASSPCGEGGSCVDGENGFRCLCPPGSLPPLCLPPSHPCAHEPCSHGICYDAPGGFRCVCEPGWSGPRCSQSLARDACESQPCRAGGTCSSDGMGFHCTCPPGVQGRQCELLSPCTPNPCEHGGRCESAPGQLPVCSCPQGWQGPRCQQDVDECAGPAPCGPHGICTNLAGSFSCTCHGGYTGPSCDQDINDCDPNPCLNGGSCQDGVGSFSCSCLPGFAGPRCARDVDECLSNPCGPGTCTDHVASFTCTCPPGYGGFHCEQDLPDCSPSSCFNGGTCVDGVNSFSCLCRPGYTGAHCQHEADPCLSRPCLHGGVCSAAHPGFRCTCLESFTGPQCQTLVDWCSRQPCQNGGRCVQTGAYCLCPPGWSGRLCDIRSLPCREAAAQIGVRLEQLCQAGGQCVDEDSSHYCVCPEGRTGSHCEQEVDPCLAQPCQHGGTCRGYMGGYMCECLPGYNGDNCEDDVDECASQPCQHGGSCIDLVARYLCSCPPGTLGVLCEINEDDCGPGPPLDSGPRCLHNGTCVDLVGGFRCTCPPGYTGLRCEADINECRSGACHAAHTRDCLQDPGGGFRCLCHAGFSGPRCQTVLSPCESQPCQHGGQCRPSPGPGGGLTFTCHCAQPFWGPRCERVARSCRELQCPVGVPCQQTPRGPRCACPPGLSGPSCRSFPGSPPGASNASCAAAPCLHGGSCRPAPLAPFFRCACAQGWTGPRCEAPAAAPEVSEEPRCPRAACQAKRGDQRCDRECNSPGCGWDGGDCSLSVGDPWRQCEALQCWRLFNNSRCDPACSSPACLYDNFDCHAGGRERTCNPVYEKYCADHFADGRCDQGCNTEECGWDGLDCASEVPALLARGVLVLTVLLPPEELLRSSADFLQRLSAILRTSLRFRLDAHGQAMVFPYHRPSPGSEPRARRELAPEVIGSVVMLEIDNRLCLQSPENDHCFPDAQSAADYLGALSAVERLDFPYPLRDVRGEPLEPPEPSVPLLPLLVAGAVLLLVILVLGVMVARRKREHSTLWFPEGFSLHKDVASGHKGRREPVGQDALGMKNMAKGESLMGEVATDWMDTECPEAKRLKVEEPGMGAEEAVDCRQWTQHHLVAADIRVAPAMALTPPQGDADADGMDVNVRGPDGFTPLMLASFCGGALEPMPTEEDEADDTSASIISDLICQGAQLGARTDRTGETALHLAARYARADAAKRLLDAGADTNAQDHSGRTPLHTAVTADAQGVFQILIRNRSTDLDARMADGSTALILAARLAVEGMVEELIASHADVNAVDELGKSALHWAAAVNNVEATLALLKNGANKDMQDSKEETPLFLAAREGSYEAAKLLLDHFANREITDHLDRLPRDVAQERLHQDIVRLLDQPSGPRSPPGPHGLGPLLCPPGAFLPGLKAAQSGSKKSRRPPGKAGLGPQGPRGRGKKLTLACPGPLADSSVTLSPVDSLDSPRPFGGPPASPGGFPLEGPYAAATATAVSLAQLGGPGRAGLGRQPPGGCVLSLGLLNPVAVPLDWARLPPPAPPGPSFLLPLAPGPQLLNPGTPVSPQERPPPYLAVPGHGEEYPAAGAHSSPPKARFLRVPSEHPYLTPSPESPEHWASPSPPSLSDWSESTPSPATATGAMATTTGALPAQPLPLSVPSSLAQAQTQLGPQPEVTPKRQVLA

In the case of `COc1cc2c(cc1OC)CN(C(=O)[C@H]1[C@@H]3C(=O)O[C@@H](c4ccccc4)[C@@H](c4ccccc4)N3[C@@H](c3ccc(OCCO)cc3)[C@]13C(=O)Nc1ccc(C#CCCO)cc13)CC2`, the composite z-score in assay [1] is 1.54; in assay [5] it was 2.87; in assay [7] it was 0.0448; in assay [8], 1.14; in assay [9], 1.06; in [10], -0.0069. Also, the z-score in assay [2] was 2.48 (inactive); in assay [3], 1.55 (inactive); in assay [4], 5.29 (inactive); in [6], 0.314 (inactive).
In the case of `COc1ccc(C(O)C2C=CC3C(=O)N(C)C(=O)C3N2N2CCCCC2)cc1` (stereo not given), the composite z-score in assay [1] amounted to 0.973; in [5], 2.83; in assay [7], 0.311; in assay [8], 0.158; in assay [9], 0.871; in assay [10] it was 0.0961. Besides, the z-score in assay [2] is -0.186 (inactive); in assay [3], -0.275 (inactive); in [4], -0.0667 (inactive); in [6], -0.454 (inactive).
`COc1ccccc1CN1C(=O)c2ccccc2[C@@H](C(=O)NC(C)C)[C@@H]1c1ccc(CO)cc1`: the composite z-score in assay [1] amounted to 1.51; in [5] it was 2.36; in assay [7], 0.12; in assay [8], 0.885; in [9], 1.09; in [10], 0.14. The z-score in [2] was -0.309 (inactive); in assay [3], -0.0831 (inactive); in assay [4] it was -0.352 (inactive); in assay [6] it was 1.02 (inactive).
`Cc1ccc(F)cc1S(=O)(=O)N[C@@H]1CCN(Cc2ccc(Oc3ccccc3)cc2)C1`: the composite z-score in assay [1] is -0.434; in assay [5], -0.367; in [7], -0.0073; in assay [8] it was 0.966; in assay [9], 0.551; in [10], -0.0953. The z-score in [2] was -21.2 (active); in [3] it was -21.4 (active); in [4], -3.22 (inactive); in [6], -14.1 (active).
On to `CN(C)C(=O)[C@]1(CCC(=O)OC(C)(C)C)N=C(c2ccc(OCCCO)cc2)O[C@@H]1c1ccccc1`, for which the composite z-score in assay [1] was 0.637; in assay [5] it was 3.56; in [7] it was 0.0601; in assay [8], -0.674; in [9], -0.301; in [10], 0.625. Also, the z-score in [2] is 0.182 (inactive); in assay [3] it was -0.993 (inactive); in assay [4], -0.273 (inactive); in assay [6] it was 1.27 (inactive).
Take `COCCOC(=O)N1C(=O)[C@@]2(c3cc(C#Cc4ccc(OC)cc4)ccc31)[C@H](C(=O)N1CCCCCCC1)[C@H]1C(=O)O[C@H](c3ccccc3)[C@H](c3ccccc3)N1[C@@H]2c1ccc(O)cc1`: the composite z-score in assay [1] is 1.47; in assay [5], 1.79; in assay [7] it was 0.834; in assay [8], 0.674; in assay [9] it was 0.709; in assay [10] it was 0.0577. Also, the z-score in assay [2] was -0.194 (inactive); in [3] it was 0.318 (inactive); in assay [4], 2.3 (inactive); in assay [6] it was 0.551 (inactive).
For `Cc1ccc(S[C@]2(C(=O)O)CC(=O)N(Cc3ccccc3Cl)[C@@H]2c2ccc(CO)cc2)cc1`, the composite z-score in assay [1] is -0.164; in [5], 2.95; in assay [7], 0.0069; in assay [8], -1.46; in [9] it was -0.944; in assay [10], -0.119. The z-score in [2] was -0.0285 (inactive); in assay [3], -1.31 (inactive); in assay [4] it was 0.644 (inactive); in assay [6], -0.0647 (inactive).
With `CC1CC/C=C\[C@H]2OC34C=CCN(C(C)C)C(=O)[C@H]3N(CCCCCO)C(=O)[C@@H]4C2C(=O)O1` (stereo not given in full), the composite z-score in assay [1] is -0.897; in assay [5], -0.573; in [7], -0.139; in assay [8], -1.43; in assay [9], -0.208; in assay [10], -0.281. In addition, the z-score in assay [2] is -0.104 (inactive); in assay [3] it was -0.931 (inactive); in assay [4] it was -0.958 (inactive); in assay [6], 0.827 (inactive).
Regarding `Cc1c(NC(=O)/C(C#N)=C/C=C/c2ccccc2[N+](=O)[O-])c(=O)n(-c2ccccc2)n1C`, the composite z-score is 0.454 in [1]; 1.85 in assay [5]; -0.0124 in [7]; 0.148 in assay [8]; 0.945 in assay [9]; -0.0043 in assay [10]. The z-score is 0.218 (inactive) in assay [2], -0.322 (inactive) in assay [3], 0.477 (inactive) in assay [4] and 1.02 (inactive) in assay [6].
For the compound `COC1(C)CN(Cc2ccccc2Br)[C@H](/C=C/c2ccccc2)[C@H](Cc2ccccc2)O1` (stereo not given in full), the composite z-score in [1] is -0.355; in [5] it was -0.92; in assay [7], -0.231; in assay [8], -0.391; in [9], -0.789; in assay [10], -0.159. In addition, the z-score in assay [2] is -0.0969 (inactive); in assay [3] it was 0.239 (inactive); in assay [4], 0.243 (inactive); in assay [6], 1.07 (inactive).
In the case of `CCCNC(=O)[C@@]1(c2ccc([N+](=O)[O-])cc2)CC(=O)N(C2CCCCC2)[C@@H]1c1ccc(CO)cc1I`, the composite z-score in assay [1] is 1.48; in assay [5], 2.52; in assay [7], -0.0649; in assay [8], 1.5; in assay [9], 0.976; in [10], 0.0592. The z-score is -1.58 (inactive) in assay [2], 0.503 (inactive) in assay [3], 1.93 (inactive) in [4] and 0.422 (inactive) in assay [6].
In the case of `C=CCN1C(=O)[C@@]2(O[C@@H](CCn3cc([C@H](O)c4ccccc4)nn3)[C@H]([Si](C)(C)c3ccc(OC)cc3)[C@H]2C)c2ccccc21`, the composite z-score in assay [1] was 1.55; in assay [5], 1.02; in assay [7] it was -0.0507; in assay [8] it was 0.442; in assay [9], 1.16; in assay [10], -0.094. Besides, the z-score in [2] was -0.78 (inactive); in assay [3], -0.0638 (inactive); in assay [4], 0.307 (inactive); in [6], 1.1 (inactive).
Turning to `COc1ccc(NC(=O)O[C@H]2[C@H](OC(=O)Nc3ccc4c(c3)OCO4)[C@@H](OC(=O)Nc3ccc4c(c3)OCO4)[C@@H](OC)O[C@@H]2CO)cc1`, the composite z-score in assay [1] was 1.56; in assay [5] it was 3.66; in assay [7], -0.0396; in assay [8], 0.89; in assay [9] it was 1.08; in assay [10], -0.0953. For the same compound, the z-score in assay [2] was 1.5 (inactive); in [3] it was 1.61 (inactive); in [4], -0.31 (inactive); in [6], 1.93 (inactive).
For `Cc1c(NC(=O)/C(C#N)=C/C=C/c2ccc(N(C)C)cc2)c(=O)n(-c2ccccc2)n1C`, the composite z-score was found to be 1.55 in assay [1]; 2.6 in [5]; 0.647 in [7]; 0.586 in assay [8]; 0.739 in assay [9]; 0.118 in assay [10]. Besides, the z-score is -0.0755 (inactive) in assay [2], -0.544 (inactive) in [3], -0.299 (inactive) in [4] and 0.482 (inactive) in assay [6].

Values taken from PubChem BioAssay.
